In the library only some 9% were active in any assay of this set; here they are far more common.
IMPase Li inh – membrane-permeable IMPase blocker, potentiated with lithium; Potency, µM (top dose mostly 59.4 µM), actives largely listed as inhibitors; 0.35% of 210,000 active; CHO-M1 cells, IP1 TR-FRET (IP-One), carbachol + lithium;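 further: IP1 builds up when IMPase is blocked and the TR-FRET signal falls; nearly all actives have a fitted effect of over 50% in size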
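Test compounds were applied to CHO-M1 cells previously cultured for 16–30 h at 2000 per well. A small lithium amount accompanied them; after 30 min at 37C, IP1 was quantified by TR-FRET.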
ALDH1A1 inh – ALDH1A1 (human) enzyme inhibition. Potency, µM (top dose mostly 75.3 µM), hits mostly inhibitors. Purified ALDH1A1, NADH fluorescence, propionaldehyde substrate. AID 1030. 7.3% of 220,000 active. P00352; active means well fitted inhibition curve with a large enough effect, not every such curve was filed as active; inconclusive means small, poorly fitted or top-dose-only effect, or another doubt; inactive means no such curve, though single readings can be large or run the other way
Target sequence (P00352 whole entry, looked up): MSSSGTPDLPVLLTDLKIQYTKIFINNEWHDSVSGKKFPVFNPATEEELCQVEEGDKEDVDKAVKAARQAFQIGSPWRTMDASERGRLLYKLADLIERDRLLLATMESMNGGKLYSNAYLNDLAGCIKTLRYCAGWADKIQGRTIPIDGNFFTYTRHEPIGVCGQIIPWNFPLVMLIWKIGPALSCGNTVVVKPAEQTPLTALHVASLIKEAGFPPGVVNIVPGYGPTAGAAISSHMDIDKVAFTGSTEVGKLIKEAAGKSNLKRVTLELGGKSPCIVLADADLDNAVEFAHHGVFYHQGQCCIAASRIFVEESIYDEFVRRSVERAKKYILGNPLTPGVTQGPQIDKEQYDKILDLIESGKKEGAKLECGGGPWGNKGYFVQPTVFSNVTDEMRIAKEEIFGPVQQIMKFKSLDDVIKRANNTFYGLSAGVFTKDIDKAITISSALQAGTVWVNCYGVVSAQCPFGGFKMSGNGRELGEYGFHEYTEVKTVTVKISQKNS
KinaseGlo FLuc – Kinase-Glo luciferase inhibition (counter-screen) | Q27757 | Kinase-Glo luciferase, ATP luminescence, 8 min | Potency, µM (titrated, usually from 38.3 µM), actives largely listed as inhibitors | 0.28% of 200,000 active; further: nearly all actives have a fitted effect of over 60% in size
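Substrate mix (final 50 mM imidazole pH 7.2, 50 mM KCl, 7 mM MgCl2, 10 uM ATP, 0.01% Tween 20, 0.05% BSA) plus pin-tool compound, then Kinase-Glo detection mix; 8 min ambient, luminescence read.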
HPGD inh – blocks human HPGD enzyme activity; P15428; purified HPGD, NADH fluorescence kinetic, PGE2 substrate; Potency, µM, actives largely listed as inhibitors; 4.3% of 150,000 active; AID 894; active means well fitted inhibition curve with a large enough effect, not every such curve was filed as active; inconclusive means small, poorly fitted or top-dose-only effect, or another doubt; inactive means no such curve, though single readings can be large or run the other way
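NADH formation kinetics: reaction with 30 uM PGE2 and 1 mM NAD+ (final), 20 nM enzyme, Tris-HCl pH 8 with Tween 20, after 15 min compound preincubation at room temperature. Fluorescence change, last versus first of five reads.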
LMNA splice mod – modulators of lamin A splicing; HeLa LMNA splicing GFP/RFP minigene ratio, 48 h; Potency, µM (top dose mostly 46.1 µM), hits mostly inhibitors; 0.01% of 200,000 active; AID 1487; active means well fitted inhibition curve with a large enough effect in the signal ratio, with a control signal flat, not every such curve was filed as active; inconclusive means small, poorly fitted or top-dose-only effect, or effect the other way, or a change in a side signal; the % refers to the signal ratio
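S3 HeLa stable clones carrying a lamin A-EGFP splicing minigene plus DsRed2 were seeded at 600 cells/well in Opti-MEM with 2% FBS, pin-dosed and incubated 48 h at 37°C. Acumen cytometry (488 nm) gave the GFP/RFP total-intensity ratio.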
Numbers stand for hits; 0 = inactive; ? = inconclusive; - = no result given; ! = not active in a repeat; [ ] = remark or other dose. Unless noted, the call rests on the fitted dose curve; in most records, active means well fitted curve in the direction sought with a large enough effect; inconclusive means small, poorly fitted or top-dose-only effect, or another doubt; inactive means no such curve, though single readings can be large; an effect the other way counts as inactive or inconclusive.

SMILES	IMPase Li inh	ALDH1A1 inh	KinaseGlo FLuc	HPGD inh	LMNA splice mod
CCC(=NCCO)c1c(O)n(C2CCCCC2)c(=O)[nH]c1=O	0	0	0	0	0
COC(=O)[C@H]1C(=O)[C@H](C(=O)OC)[C@@H]2CC[C@H]1N2C	0	0[13.5 µM]	0[7.66 µM]	0	-
Cc1cc(C)cc(OP(=O)(Oc2cc(C)cc(C)c2)Oc2cc(C)cc(C)c2)c1	0	?	-	0	-
COc1ccc2c(c1)[C@@]13CCCCC1[C@@H](C2)N(C)CC3 (stereo partly specified)	0	0	0	0	-
Cl/C=C/Cl	0	0	-	0	-
C[C@]12C=CC(=O)C=C1CC[C@@H]1[C@@H]2CC[C@@]2(C)[C@H]1CC[C@]2(C)O	0	0	0	0	?
C=CCn1c(O)c(C(CC)=NCCc2ccccc2)c(=O)[nH]c1=O	0	0	0	0	?
O=C(O)CS(=O)(=O)C(c1ccccc1)c1ccccc1	0	0[13.5 µM]	0[7.66 µM]	0	-
O=c1[nH]c(=O)n(CCc2ccccc2)c(O)c1C=NCCCn1ccnc1	0	0	0	0	0
CCN(CC)c1ncnc2c1ncn2[C@@H]1O[C@@H](COP(=O)(O)OP(=O)(O)C(Br)(Br)P(=O)(O)O)[C@H](O)[C@H]1O	0	0	0	0	-
O=C(O)c1ccc2c(c1)C1C(Cl)C(Sc3ccccc3[N+](=O)[O-])CC1C(c1cccc([N+](=O)[O-])c1)N2 (stereo unspecified)	0	?	0	-	-
C[C@@H]1[C@@H](C)N1C[C@H](O)Cn1ccnc1[N+](=O)[O-] (stereo partly specified)	0	0[13.5 µM]	0[7.66 µM]	0	-
Cc1ccc(-n2c(O)c(/C=C3/C(c4ccccc4)=Nc4ccccc43)c(=O)[nH]c2=O)cc1	-	25µM	-	-	?
O=C1NC(=O)C(=Cc2ccc(SC3CCCCC3)o2)C(=O)N1	0	25µM	0	-	-
CC(=O)O[C@@H]1C[C@@]2(C)C(c3ccoc3)C[C@H]3O[C@]32[C@]2(C)C(=O)C(O)=C3C(C)(C)C(=O)C=C[C@]3(C)C12 (stereo partly specified)	0	0	0	0	-
C=C1CC[C@H](O)C/C1=C/C=C1\CCC[C@]2(C)[C@@H]([C@H](C)CCCC(C)C)CC[C@@H]12	0	?	0	?	-
ClCCCl	0	?	-	0	-
COc1ccc(C(O)c2ccccc2OP(=O)(N(C)C)N(C)C)cc1 (stereo unspecified)	0	0	0	0	0
COc1ccc(OP(=O)(Nc2ccccc2)Nc2ccccc2)cc1	0	0	0	14µM	0
Oc1cc(Cl)c(Cl)c(Cl)c1Cl	0	0	-	?	-
CC(C)N1CCN(Cc2ccccc2C(F)(F)F)CC1CCO (stereo unspecified)	0	0	0	-	0
CC1=CC(=O)NP(=O)(Oc2ccc3ccccc3c2)N1 (stereo unspecified)	0	?	0	35µM	0
[N-]=[N+]=[N-]	0	18µM	-	0	-
CCN1CCN(P2(=O)C=C(c3ccccc3)OC(c3ccccc3)=C2)CC1	0	14µM	0	0	0
COC(=O)C1=Nc2ccccc2/C1=C\c1c(O)n(-c2cc(OC)ccc2OC)c(=O)[nH]c1=O	0	?	0	14µM	0
SMILES	IMPase Li inh	ALDH1A1 inh	KinaseGlo FLuc	HPGD inh	LMNA splice mod
COc1cccc(-c2nc(CS(=O)CC(=O)N3CCC4(CC3)OCCO4)c(C)o2)c1 (stereo unspecified)	0	35µM	0	0	0
O=C1NC(=O)N(Cc2cccs2)C(=O)/C1=C/c1ccc(N2CCOCC2)cc1	0	7.1µM	0	-	0
CC[C@H]1CN2CCc3cc(OC)c(OC)cc3[C@H]2C[C@@H]1C[C@@H]1NCCc2cc(OC)c(OC)cc21	0	0	0	0	?
CCCCn1c(O)c(C=NCCCn2ccnc2)c(=O)[nH]c1=O	0	18µM	0	0	0
O=C1NC(=O)C(=Cc2cc3c(cc2[N+](=O)[O-])OCO3)C(=O)N1	0	16µM	0	-	0
ClC1=C(Cl)C(Cl)(Cl)C(Cl)=C1Cl	0	28µM	-	0	-
O=C1NC(=O)N(Cc2ccco2)C(=O)/C1=C/c1cccn1CCOc1ccccc1Cl	0	0	0	28µM	?
CSc1nc(N)c(N=Nc2ccc([As](=O)(O)O)cc2)c(=O)[nH]1	-	8.9µM	-	-	-
COc1cc(/C=N/NP(=S)(c2ccccc2)c2ccccc2)ccc1O	0	?	0	0	0
Cc1ccc(NC(=O)OC(C)CNC(=O)Oc2cccc(C)c2)cc1 (stereo unspecified)	0	20µM	0	-	0
CCOc1c(Cl)cc(CNc2ccc(S(N)(=O)=O)cc2)cc1OC	0	0	0	25µM	?
Cc1nccc2c1[nH]c1ccccc12	0	?	0	?	0
CCOC(=O)c1ccc(NC(=O)C2C3C=CC(O3)C2C(=O)O)cc1 (stereo unspecified)	0	10µM	0	0	0
COC(=O)c1ccccc1N=Cc1c(O)[nH]c(=S)[nH]c1=O	11µM	0	0	-	0
Cc1cc(C=C2C(=O)NC(=S)NC2=O)c(C)n1-c1ccc2c(c1)OCO2	0	2.8µM	?	8.9µM	?
CCC1CN2CCC1CC2C(O)c1ccnc2ccccc12 (stereo unspecified)	0	0	0	0	-
COc1cc(C=C(C#N)C#N)cc(O)c1O	0	32µM	0	32µM	?
Cc1ccc(N2C(=O)NC(=O)/C(=C\c3cccn3C(C)(C)C)C2=O)cc1	0	0.56µM	0	-	0
CN1C(=O)C(Cc2c[nH]c3ccccc23)C(=O)N(C)C1=O	0	14µM	0	?	0
FC(F)(F)c1ccccc1CN1CCN(Cc2ccccc2)CC1	0	20µM	0	0	0
C[C@H](NC(=O)[C@@H](N)Cc1ccc(O)cc1)C(=O)N[C@@H](Cc1ccccc1)C(=O)N[C@@H](Cc1ccccc1)C(N)=O	0	0	-	-	-
N#Cc1ccc(CN2CC[C@@]3(CCCNC3)C2)cc1	0	0	0	0	-
Nc1cccc(Cl)c1	0	?	-	0	-
O=C(CCl)c1ccc(Cl)cc1Cl	0	0.16µM	-	0	-
Cc1oc(-c2ccc(Cl)cc2)nc1CS(=O)CC(=O)N1CCC2(CC1)OCCO2 (stereo unspecified)	0	0	0	0	0
SMILES	IMPase Li inh	ALDH1A1 inh	KinaseGlo FLuc	HPGD inh	LMNA splice mod
FC(F)(F)c1ccc(Cl)cc1	0	0	-	0	-
CC(=O)[C@@]1(O)CC[C@H]2C3CCC4=CC(=O)CC[C@]4(C)C3CC[C@@]21C (stereo partly specified)	0	0	0	0	?
CC1(C)CN=C(Nc2ccc(F)c(F)c2)S1	0	0	0	25µM	0
COC(=O)C1(C)C=C2C(=C(C)C(=O)C2C)CN1 (stereo unspecified)	0	?	0	0	-
N#CS.N=C=S.N=C=S.[Cu].[NH2-].[NH2-].[NH2-].[NH2-].c1ccc2ncccc2c1	0	3.5µM	0[7.66 µM]	0	-
O=c1ccc2cc(O[C@H]3O[C@@H](CO)[C@@H](O)[C@@H](O)[C@@H]3O)c(O)cc2o1	0	?	0	?	0

From PubChem
